Drawing on ChEMBL document CHEMBL1961873, “Compounds: GSK PKIS; Assays: Nanosyn kinase panel” (2012), this text covers inhibition for two molecules.

The target in assay [1] is T1, Inhibitor of nuclear factor kappa-B kinase subunit epsilon (Homo sapiens) (UniProt Q14164).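 Also: reported values are averaged percent inhibition figures against human IKKε.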
T1 sequence (whole entry): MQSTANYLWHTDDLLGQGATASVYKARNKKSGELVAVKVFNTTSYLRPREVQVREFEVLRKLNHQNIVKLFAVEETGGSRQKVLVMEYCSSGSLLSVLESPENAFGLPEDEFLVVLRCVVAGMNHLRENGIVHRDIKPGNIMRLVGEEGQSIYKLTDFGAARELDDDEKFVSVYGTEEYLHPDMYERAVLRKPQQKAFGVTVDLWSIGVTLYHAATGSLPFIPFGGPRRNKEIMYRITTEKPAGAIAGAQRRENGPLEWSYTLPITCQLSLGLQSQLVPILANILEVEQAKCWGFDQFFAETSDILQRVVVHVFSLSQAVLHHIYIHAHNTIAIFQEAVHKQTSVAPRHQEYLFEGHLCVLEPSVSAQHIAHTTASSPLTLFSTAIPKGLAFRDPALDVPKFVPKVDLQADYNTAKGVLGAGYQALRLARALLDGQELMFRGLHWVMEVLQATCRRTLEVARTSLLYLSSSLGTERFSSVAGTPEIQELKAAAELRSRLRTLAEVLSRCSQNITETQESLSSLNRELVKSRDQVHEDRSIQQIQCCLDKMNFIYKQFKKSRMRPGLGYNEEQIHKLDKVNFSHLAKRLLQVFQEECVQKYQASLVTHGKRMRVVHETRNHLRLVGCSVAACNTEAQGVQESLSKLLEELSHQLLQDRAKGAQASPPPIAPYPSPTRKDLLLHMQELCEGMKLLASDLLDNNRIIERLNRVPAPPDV
As to conditions: at 1 µM.

The target of assay [2] is T2, Serine/threonine-protein kinase Nek1 (Homo sapiens) (UniProt Q96PY6).
T2 sequence (whole entry): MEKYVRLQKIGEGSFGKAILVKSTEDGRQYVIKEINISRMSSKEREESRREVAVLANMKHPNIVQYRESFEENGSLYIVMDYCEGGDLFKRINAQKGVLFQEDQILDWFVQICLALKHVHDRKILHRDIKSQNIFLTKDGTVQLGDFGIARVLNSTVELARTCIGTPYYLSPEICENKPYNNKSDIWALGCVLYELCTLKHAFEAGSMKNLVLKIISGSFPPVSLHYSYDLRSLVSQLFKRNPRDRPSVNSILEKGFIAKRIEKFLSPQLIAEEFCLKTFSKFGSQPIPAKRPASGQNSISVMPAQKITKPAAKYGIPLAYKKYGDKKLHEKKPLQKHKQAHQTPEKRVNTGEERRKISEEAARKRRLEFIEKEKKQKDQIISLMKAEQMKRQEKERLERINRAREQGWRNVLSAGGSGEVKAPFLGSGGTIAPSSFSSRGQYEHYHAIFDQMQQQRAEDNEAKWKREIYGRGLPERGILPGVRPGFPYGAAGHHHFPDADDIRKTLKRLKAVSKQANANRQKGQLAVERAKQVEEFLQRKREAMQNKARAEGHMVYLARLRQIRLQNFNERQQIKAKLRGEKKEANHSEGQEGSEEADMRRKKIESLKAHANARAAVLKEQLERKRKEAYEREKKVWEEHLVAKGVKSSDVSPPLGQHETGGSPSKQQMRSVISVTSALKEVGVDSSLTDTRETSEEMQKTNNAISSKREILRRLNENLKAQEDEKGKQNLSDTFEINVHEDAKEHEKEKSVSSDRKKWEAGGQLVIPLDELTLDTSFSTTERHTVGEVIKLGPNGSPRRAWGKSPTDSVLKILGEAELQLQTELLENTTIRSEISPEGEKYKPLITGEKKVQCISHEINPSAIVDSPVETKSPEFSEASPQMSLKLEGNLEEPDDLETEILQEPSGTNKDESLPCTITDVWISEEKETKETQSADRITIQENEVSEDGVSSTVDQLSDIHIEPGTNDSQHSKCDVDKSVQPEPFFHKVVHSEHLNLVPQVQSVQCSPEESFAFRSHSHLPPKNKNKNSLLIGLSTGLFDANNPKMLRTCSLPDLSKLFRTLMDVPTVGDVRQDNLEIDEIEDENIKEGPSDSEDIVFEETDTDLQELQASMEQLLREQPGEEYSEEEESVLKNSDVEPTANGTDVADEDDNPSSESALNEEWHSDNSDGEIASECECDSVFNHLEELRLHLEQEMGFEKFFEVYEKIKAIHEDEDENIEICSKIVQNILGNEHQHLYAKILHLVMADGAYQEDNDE
As to conditions: at 0.1 µM.

Assay [3] addresses T2, Serine/threonine-protein kinase Nek1 (Homo sapiens). As to conditions: at 1 µM.
Assay [4] has as its target T3, Serine/threonine-protein kinase Nek2 (Homo sapiens) (UniProt P51955).
T3 sequence (whole entry): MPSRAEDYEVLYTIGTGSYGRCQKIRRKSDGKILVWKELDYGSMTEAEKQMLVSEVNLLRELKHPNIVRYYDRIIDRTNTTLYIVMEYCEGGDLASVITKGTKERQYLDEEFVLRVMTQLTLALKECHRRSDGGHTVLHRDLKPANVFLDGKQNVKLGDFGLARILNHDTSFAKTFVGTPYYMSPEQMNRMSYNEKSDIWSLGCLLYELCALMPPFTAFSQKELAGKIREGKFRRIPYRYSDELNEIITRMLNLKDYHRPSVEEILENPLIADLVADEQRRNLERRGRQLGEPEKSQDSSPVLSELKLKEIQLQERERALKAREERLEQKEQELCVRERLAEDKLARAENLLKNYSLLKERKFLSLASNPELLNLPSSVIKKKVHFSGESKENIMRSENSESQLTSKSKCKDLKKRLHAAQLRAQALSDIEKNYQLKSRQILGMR
As to conditions: at 0.1 µM.

The target of assay [5] is T3, Serine/threonine-protein kinase Nek2 (Homo sapiens). The conditions noted are these: at 1 µM.
Assay [6] has as its target Serine/threonine-protein kinase Nek6 (Homo sapiens) (UniProt Q9HC98). The conditions noted are these: at 0.1 µM.
Assay [7] shares this target. As to conditions: at 1 µM.
The target in assay [8] is Serine/threonine-protein kinase Nek7 (Homo sapiens) (UniProt Q8TDX7). The conditions noted are these: at 0.1 µM.
Assay [9] shares this target. As to conditions: at 1 µM.
For assay [10], the target named is T4, Serine/threonine-protein kinase Nek9 (Homo sapiens) (UniProt Q8TD19).
T4 sequence (whole entry): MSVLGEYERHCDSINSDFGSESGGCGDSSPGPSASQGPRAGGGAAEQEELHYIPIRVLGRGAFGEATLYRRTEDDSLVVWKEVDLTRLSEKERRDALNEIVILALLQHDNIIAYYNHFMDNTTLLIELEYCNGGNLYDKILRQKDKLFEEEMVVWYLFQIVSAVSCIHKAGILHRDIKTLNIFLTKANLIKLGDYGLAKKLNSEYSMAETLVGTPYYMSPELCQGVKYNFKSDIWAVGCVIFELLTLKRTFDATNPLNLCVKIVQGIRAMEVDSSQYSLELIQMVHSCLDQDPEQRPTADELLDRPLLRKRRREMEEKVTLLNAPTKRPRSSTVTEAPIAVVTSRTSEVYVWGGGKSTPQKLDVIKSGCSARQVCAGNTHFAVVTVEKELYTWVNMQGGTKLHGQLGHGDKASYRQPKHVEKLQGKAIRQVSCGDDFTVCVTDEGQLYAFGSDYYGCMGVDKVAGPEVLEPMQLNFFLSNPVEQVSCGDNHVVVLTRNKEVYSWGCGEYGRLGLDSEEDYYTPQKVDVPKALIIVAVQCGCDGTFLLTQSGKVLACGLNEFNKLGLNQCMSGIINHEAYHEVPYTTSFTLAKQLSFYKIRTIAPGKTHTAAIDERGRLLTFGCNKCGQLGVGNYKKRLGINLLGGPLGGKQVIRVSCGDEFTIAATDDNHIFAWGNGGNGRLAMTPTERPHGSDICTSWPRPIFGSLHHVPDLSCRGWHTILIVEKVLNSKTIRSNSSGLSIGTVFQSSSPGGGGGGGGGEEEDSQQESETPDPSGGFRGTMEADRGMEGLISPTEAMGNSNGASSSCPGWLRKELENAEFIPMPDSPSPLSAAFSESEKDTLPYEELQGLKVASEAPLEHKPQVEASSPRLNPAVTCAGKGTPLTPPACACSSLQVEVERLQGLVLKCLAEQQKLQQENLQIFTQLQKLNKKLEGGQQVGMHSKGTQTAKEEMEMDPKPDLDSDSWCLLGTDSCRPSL
As to conditions: at 0.1 µM.

Assay [11] concerns the target T4, Serine/threonine-protein kinase Nek9 (Homo sapiens). As to conditions: at 1 µM.
Assay [12] addresses Serine/threonine-protein kinase PLK1 (Homo sapiens) (UniProt P53350). As to conditions: at 0.1 µM.
For assay [13] the target is unchanged. As to conditions: at 1 µM.
For assay [14], the target named is T5, Dual specificity protein kinase TTK (Homo sapiens) (UniProt P33981).
T5 sequence (whole entry): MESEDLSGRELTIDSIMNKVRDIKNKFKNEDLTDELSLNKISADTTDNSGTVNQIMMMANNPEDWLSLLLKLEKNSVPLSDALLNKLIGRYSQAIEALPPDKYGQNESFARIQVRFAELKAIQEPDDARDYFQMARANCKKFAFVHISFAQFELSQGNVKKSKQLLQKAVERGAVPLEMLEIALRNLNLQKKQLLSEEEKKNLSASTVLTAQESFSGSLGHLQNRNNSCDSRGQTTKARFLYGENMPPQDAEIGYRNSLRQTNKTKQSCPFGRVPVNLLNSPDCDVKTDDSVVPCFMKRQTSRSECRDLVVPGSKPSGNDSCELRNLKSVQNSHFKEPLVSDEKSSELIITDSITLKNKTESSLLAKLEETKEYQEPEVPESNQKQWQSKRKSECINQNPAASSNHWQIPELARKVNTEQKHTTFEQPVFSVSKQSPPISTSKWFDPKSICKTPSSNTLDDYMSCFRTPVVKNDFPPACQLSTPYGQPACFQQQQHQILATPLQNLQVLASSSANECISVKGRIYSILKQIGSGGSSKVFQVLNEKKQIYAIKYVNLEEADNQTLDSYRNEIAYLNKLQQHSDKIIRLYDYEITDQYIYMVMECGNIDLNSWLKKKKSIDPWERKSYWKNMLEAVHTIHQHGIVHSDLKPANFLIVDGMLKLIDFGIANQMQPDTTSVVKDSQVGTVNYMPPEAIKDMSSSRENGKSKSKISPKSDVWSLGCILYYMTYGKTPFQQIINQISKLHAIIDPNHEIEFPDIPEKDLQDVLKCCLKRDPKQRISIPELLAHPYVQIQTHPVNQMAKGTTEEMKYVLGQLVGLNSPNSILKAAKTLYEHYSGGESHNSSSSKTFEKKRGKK
As to conditions: at 0.1 µM.

For assay [15], the system named is T6, Receptor-type tyrosine-protein kinase FLT3 (Homo sapiens), P36888 [D835Y].
T6 sequence (whole entry): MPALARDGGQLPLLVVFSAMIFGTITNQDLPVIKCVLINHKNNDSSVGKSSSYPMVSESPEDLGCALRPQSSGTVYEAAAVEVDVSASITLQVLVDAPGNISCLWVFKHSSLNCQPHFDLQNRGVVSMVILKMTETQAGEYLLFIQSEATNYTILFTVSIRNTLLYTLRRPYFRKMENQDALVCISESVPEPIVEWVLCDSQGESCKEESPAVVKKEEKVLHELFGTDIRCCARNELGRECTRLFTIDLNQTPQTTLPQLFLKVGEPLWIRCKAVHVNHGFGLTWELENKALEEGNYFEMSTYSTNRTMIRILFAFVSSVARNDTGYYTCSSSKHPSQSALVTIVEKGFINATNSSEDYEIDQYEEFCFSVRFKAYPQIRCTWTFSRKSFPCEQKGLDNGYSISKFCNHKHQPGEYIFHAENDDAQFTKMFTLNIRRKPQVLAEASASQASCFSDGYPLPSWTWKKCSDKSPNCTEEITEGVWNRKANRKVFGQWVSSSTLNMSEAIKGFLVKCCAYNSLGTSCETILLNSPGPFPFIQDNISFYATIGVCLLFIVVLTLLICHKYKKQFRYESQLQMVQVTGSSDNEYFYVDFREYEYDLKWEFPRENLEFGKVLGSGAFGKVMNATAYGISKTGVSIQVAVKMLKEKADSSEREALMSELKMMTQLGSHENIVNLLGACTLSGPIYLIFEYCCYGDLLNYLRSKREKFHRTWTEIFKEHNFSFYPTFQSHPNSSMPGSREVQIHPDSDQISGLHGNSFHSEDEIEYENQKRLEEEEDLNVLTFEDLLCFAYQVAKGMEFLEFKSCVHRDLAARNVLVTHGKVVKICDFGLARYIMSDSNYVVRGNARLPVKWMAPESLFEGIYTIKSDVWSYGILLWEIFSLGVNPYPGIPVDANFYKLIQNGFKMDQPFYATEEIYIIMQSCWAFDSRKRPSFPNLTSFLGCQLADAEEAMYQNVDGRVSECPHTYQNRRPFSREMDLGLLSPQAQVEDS
The conditions noted are these: at 1 µM.

Assay [16] concerns the target Vascular endothelial growth factor receptor 3 (Homo sapiens) (UniProt P35916). As to conditions: at 0.1 µM.
For assay [17] the target is unchanged. The conditions noted are these: at 1 µM.
Assay [18] concerns the target Macrophage colony-stimulating factor 1 receptor (Homo sapiens) (UniProt P07333). As to conditions: at 0.1 µM.
Assay [19] has the same target. As to conditions: at 1 µM.
Assay [20] addresses Tyrosine-protein kinase Fyn (Homo sapiens) (UniProt P06241). The conditions noted are these: at 0.1 µM.

As a reminder, the inhibition is the drop in the measured response relative to a control, in per cent.

Sequence of Serine/threonine-protein kinase Nek7 (Homo sapiens) (Q8TDX7 whole entry, looked up): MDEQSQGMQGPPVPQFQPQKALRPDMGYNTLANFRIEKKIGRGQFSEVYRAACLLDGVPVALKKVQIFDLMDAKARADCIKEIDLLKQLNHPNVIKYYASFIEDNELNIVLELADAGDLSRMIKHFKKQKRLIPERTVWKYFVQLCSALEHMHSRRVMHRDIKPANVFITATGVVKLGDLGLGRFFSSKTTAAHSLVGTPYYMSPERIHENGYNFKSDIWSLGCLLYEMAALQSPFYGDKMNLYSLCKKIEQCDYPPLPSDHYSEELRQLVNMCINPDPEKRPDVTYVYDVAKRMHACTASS
Sequence of Vascular endothelial growth factor receptor 3 (Homo sapiens) (P35916 whole entry): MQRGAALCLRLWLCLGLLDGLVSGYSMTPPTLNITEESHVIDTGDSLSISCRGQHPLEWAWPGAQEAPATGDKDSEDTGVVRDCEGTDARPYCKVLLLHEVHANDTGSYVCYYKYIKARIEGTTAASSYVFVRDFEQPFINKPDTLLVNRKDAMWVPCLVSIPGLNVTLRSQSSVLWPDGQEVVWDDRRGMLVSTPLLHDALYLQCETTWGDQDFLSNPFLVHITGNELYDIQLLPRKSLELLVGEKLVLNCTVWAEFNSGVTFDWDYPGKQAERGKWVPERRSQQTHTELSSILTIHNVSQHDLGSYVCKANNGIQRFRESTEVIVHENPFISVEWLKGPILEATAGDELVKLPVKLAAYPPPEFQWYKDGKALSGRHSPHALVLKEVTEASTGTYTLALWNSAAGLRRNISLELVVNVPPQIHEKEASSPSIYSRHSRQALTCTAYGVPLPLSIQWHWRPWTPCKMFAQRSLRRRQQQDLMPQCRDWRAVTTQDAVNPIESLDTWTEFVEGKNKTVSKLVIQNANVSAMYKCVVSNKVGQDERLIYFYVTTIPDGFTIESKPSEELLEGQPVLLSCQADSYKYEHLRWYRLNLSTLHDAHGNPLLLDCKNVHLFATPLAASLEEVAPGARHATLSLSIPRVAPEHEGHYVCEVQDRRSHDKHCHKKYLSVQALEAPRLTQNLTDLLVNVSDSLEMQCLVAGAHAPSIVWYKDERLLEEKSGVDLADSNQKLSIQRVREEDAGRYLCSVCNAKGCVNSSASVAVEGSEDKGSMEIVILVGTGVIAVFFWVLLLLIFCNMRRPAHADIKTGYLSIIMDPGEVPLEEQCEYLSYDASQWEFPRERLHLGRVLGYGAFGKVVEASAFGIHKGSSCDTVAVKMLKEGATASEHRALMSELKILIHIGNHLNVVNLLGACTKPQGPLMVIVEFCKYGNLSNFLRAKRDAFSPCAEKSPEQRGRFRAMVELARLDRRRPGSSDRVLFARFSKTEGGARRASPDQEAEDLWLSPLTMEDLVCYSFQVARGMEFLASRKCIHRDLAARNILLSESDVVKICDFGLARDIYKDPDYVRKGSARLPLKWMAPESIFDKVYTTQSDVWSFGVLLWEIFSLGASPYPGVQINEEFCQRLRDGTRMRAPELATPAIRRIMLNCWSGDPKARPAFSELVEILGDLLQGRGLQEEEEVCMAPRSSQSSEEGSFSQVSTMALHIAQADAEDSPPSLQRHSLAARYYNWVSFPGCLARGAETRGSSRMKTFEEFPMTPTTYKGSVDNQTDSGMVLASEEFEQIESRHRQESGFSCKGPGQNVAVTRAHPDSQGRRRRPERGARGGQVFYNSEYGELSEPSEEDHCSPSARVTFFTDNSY
Sequence of Macrophage colony-stimulating factor 1 receptor (Homo sapiens) (P07333 whole entry): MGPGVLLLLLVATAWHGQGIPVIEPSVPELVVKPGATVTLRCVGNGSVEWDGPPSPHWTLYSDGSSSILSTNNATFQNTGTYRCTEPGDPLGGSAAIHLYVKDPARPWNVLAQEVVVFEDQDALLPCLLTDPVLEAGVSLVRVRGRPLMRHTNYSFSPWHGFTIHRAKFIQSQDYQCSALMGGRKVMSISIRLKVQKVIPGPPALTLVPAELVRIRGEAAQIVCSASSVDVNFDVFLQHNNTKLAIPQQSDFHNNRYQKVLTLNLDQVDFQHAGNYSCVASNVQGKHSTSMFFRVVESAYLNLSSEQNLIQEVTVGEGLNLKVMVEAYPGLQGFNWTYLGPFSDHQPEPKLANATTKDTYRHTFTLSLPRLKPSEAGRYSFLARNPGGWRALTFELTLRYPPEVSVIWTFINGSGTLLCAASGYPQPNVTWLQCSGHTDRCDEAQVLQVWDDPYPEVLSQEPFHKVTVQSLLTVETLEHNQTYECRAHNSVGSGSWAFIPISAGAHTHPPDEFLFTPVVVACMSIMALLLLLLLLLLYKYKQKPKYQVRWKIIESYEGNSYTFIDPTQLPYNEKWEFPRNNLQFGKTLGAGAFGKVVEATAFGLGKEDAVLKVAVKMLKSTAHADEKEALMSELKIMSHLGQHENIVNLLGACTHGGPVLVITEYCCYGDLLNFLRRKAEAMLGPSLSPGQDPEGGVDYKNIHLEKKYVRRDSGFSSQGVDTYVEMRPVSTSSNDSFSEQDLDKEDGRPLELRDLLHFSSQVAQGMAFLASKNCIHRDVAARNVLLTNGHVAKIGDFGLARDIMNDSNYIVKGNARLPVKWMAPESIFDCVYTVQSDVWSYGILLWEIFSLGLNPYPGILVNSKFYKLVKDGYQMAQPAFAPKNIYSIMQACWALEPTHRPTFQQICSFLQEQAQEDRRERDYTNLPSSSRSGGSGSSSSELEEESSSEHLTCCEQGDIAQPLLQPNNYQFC
Sequence of Serine/threonine-protein kinase Nek6 (Homo sapiens) (Q9HC98 whole entry): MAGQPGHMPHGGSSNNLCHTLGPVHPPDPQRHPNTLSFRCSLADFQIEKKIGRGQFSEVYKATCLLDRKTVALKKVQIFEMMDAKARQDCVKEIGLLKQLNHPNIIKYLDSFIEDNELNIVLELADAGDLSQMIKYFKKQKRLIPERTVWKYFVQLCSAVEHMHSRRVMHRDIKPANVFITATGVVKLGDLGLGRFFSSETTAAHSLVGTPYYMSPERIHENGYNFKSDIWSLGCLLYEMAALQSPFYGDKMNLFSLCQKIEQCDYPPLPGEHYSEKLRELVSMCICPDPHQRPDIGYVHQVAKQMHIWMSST
Sequence of Serine/threonine-protein kinase PLK1 (Homo sapiens) (P53350 whole entry): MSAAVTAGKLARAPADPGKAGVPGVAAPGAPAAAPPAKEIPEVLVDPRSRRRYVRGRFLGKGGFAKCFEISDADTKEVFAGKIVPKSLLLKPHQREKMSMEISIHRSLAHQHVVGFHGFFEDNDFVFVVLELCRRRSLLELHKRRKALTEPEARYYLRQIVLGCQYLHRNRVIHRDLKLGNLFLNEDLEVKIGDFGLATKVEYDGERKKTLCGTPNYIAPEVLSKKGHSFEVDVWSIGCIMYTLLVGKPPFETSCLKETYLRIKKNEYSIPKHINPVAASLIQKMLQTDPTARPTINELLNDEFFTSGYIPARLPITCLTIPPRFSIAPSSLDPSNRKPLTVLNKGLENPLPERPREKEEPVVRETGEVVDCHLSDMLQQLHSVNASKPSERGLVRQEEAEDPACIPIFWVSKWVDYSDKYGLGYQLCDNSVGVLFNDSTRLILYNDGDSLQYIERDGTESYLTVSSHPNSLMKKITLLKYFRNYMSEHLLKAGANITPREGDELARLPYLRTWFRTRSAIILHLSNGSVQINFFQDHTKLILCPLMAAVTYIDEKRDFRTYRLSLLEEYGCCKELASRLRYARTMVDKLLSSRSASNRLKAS
Sequence of Tyrosine-protein kinase Fyn (Homo sapiens) (P06241 2-537 limits assumed): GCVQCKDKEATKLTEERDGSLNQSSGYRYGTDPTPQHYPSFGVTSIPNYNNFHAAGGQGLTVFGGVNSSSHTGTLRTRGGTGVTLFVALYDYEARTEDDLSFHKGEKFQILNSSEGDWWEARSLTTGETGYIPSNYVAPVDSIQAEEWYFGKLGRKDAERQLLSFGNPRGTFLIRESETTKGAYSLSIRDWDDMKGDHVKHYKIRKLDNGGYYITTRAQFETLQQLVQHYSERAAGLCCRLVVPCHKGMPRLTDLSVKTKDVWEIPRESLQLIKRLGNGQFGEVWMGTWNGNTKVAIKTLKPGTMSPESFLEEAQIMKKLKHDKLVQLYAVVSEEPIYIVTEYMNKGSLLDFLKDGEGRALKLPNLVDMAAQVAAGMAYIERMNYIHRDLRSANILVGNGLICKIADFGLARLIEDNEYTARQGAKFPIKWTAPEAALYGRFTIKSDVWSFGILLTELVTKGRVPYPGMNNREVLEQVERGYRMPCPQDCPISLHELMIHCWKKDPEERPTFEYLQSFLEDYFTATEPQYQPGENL

`N#Cc1c(NC(=O)c2ccccc2F)sc2c1CCCC2`: the inhibition is -0.39% in assay [1]; 1.15% in assay [2]; 2.83% in assay [3]; 1.03% in [4]; 3.25% in assay [5]; -4.29% in [6]. The inhibition in [7] is -1.45%; in assay [8], -2.18%; in [9], 0.08%; in assay [10], -2.9%; in assay [11], 1.33%; in [12], -2.61%. In addition, the inhibition in [13] was 0.29%; in assay [14] it was 1.48%; in assay [15] it was -1.19%; in assay [16], -2.53%; in assay [17], 0.3%; in assay [18] it was -4.22%. The figures for the inhibition in assay [19] and in [20] were -1.66% and 1.38%, respectively.
As to `NS(=O)(=O)c1ccc(Nc2cc(-c3cccc(O)c3)n[nH]2)cc1`, the inhibition was 6.34% in [1]; 3.72% in assay [2]; 3.43% in assay [3]; 6.7% in [4]; 7.9% in assay [5]; 1.66% in assay [6]. Besides, the inhibition in assay [7] is -3.5%; in assay [8], 6.05%; in assay [9], 4.88%; in assay [10] it was 4.44%; in assay [11], 2.91%; in assay [12], 5.76%. The inhibition turned out to be 4.69% in [13]; 16% in assay [14]; 30.9% in assay [15]; 6.76% in [16]; 6.9% in [17]; 5.17% in [18]. Further, the inhibition in assay [19] was 15.4%; in [20] it was 4.67%.
